From paper PMC5540273 (PLoS ONE, 2017)
Where “and” joins values, the source holds several entries; their conditions need not be identical. Identical values can stand only once. Like-named read-outs stand apart in the source and are kept apart here.

Experiments:
[1] = test system: TLK2; settings: concentration: 1 μM, replicates: in singlicate, n = 1
[2] = test system: TNIK; settings: concentration: 1 μM, replicates: in singlicate, n = 1
[3] = test system: TNK1; settings: concentration: 1 μM, replicates: in singlicate, n = 1
[4] = test system: TNK2; settings: concentration: 1 μM, replicates: in singlicate, n = 1
[5] = test system: TNNI3K; settings: concentration: 1 μM, replicates: in singlicate; n = 1
[6] = test system: T1, TRKA; settings: concentration: 1 μM, replicates: in singlicate; n = 1
T1 construct: gene NTRK1

[7] = test system: TRKB; settings: concentration: 1 μM, replicates: in singlicate, n = 1
[8] = test system: T2, TRKC; settings: concentration: 1 μM, replicates: in singlicate, n = 1
T2 construct: gene NTRK3

[9] = test system: TRPM6; settings: concentration: 1 μM, replicates: in singlicate, n = 1
[10] = test system: TSSK1B; settings: concentration: 1 μM, replicates: in singlicate; n = 1
[11] = test system: TSSK3; settings: concentration: 1 μM, replicates: in singlicate, n = 1
[12] = test system: TTK; settings: concentration: 1 μM, replicates: in singlicate, n = 1
[13] = test system: TXK; settings: concentration: 1 μM, replicates: in singlicate, n = 1
[14] = test system: TYK2(JH1domain-catalytic); settings: concentration: 1 μM, replicates: in singlicate, n = 1
[15] = test system: TYK2(JH2domain-pseudokinase); settings: concentration: 1 μM, replicates: in singlicate, n = 1
[16] = test system: TYRO3; settings: concentration: 1 μM, replicates: in singlicate, n = 1
[17] = test system: ULK1; settings: concentration: 1 μM, replicates: in singlicate, n = 1
[18] = test system: ULK2; settings: concentration: 1 μM, replicates: in singlicate, n = 1
[19] = test system: ULK3; settings: concentration: 1 μM, replicates: in singlicate, n = 1
[20] = test system: T3, VEGFR2; settings: concentration: 1 μM, replicates: in singlicate, n = 1
T3 construct: gene KDR
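Further: KINOMEscan kinase panel screen.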

In the case of `O=C1NC(=O)C(N2CCc3ccccc32)=C1c1cccc(Cl)c1` [SB-408010], the “%Inh” value [1] is reported as 0%, the “%Inh” value [2] is reported as 0% and the “%Inh” value [3] is reported as 0%. The “%Inh” value [4] was 0%, the “%Inh” value [5] was 0% and the “%Inh” value [6] was 12%. For the same molecule, the “%Inh” value [7] was 0%, the “%Inh” value [8] was 0% and the “%Inh” value [9] was 21%. The “%Inh” value [10] was 22%, the “%Inh” value [11] was 0% and the “%Inh” value [12] was 39%. The “%Inh” value [13] was 0%, the “%Inh” value [14] was 4% and the “%Inh” value [15] was 0%. The “%Inh” value [16] was 0%, the “%Inh” value [17] was 0% and the “%Inh” value [18] was 0%. For the same molecule, the “%Inh” value [19] was 14% and the “%Inh” value [20] was 6%.

For `Cl.Cl.Cl.Fc1ccc(-c2ncn(C3CCNCC3)c2-c2ccnc(Nc3ccccc3)n2)cc1` [SB-238039], the “%Inh” value ([1]; 1 µM) was 13% and 0%, the “%Inh” value ([2]; 1 µM) was 86% and 84% and the “%Inh” value ([3]; 1 µM) was 58% and 12%. For the same molecule, the “%Inh” value ([4]; 1 µM) was 0% and 10%, the “%Inh” value [5] was 0% and the “%Inh” value [6] was 0%. For the same molecule, the “%Inh” value ([7]; 1 µM) was 18% and 16%, the “%Inh” value ([8]; 1 µM) was 67% and 0% and the “%Inh” value ([9]; 1 µM) was 6% and 0%. The “%Inh” value [10] was 0%, the “%Inh” value ([11]; 1 µM) was 19% and 5% and the “%Inh” value ([12]; 1 µM) was 15% and 3%. For the same molecule, the “%Inh” value ([13]; 1 µM) was 3% and 0%, the “%Inh” value ([14]; 1 µM) was 35% and 0% and the “%Inh” value ([15]; 1 µM) was 18% and 0%. For the same molecule, the “%Inh” value ([16]; 1 µM) was 0% and 12%, the “%Inh” value ([17]; 1 µM) was 28% and 6% and the “%Inh” value ([18]; 1 µM) was 21% and 29%. The “%Inh” value ([19]; 1 µM) was 24% and 26% and the “%Inh” value ([20]; 1 µM) was 0% and 9%.

For `CN(C(=O)c1ccc(-c2cc(-c3c[nH]nc3-c3ccccn3)ccn2)cc1)C1CCOCC1` [GW810083], the “%Inh” value [1] was 0%, the “%Inh” value [2] was 23% and the “%Inh” value [3] was 0%. The “%Inh” value [4] was 0%, the “%Inh” value [5] was 0% and the “%Inh” value [6] was 38%. The “%Inh” value [7] was 41%, the “%Inh” value [8] was 17% and the “%Inh” value [9] was 0%. For the same molecule, the “%Inh” value [10] was 0%, the “%Inh” value [11] was 33% and the “%Inh” value [12] was 0%. The “%Inh” value [13] was 0%, the “%Inh” value [14] was 12% and the “%Inh” value [15] was 25%. For the same molecule, the “%Inh” value [16] was 0%, the “%Inh” value [17] was 5% and the “%Inh” value [18] was 14%. The “%Inh” value [19] was 12% and the “%Inh” value [20] was 0%.

`CSc1ccc(-c2cc3ncnc(SCC(=O)O)c3s2)cc1` was tested, and the “%Inh” value [1] was 0%, the “%Inh” value [2] was 3% and the “%Inh” value [3] was 57%. The “%Inh” value [4] was 14%, the “%Inh” value [5] was 0% and the “%Inh” value [6] was 0%. The “%Inh” value [7] was 0%, the “%Inh” value [8] was 0% and the “%Inh” value [9] was 0%. The “%Inh” value [10] was 0%, the “%Inh” value [11] was 0% and the “%Inh” value [12] was 0%. For the same molecule, the “%Inh” value [13] was 0%, the “%Inh” value [14] was 0% and the “%Inh” value [15] was 0%. The “%Inh” value [16] was 0%, the “%Inh” value [17] was 0% and the “%Inh” value [18] was 8%. The “%Inh” value [19] was 0% and the “%Inh” value [20] was 0%.

For `COC(=O)Nc1nc2cc(Oc3ccc(NC(=O)Nc4cc(F)ccc4F)cc3)ccc2[nH]1.Cl` [GW701424], the “%Inh” value [1] was 3%, the “%Inh” value [2] was 0% and the “%Inh” value [3] was 0%. For the same molecule, the “%Inh” value [4] was 11%, the “%Inh” value [5] was 81% and the “%Inh” value [6] was 5%. For the same molecule, the “%Inh” value [7] was 68%, the “%Inh” value [8] was 76% and the “%Inh” value [9] was 0%. For the same molecule, the “%Inh” value [10] was 0%, the “%Inh” value [11] was 8% and the “%Inh” value [12] was 0%. For the same molecule, the “%Inh” value [13] was 88%, the “%Inh” value [14] was 30% and the “%Inh” value [15] was 46%. For the same molecule, the “%Inh” value [16] was 0%, the “%Inh” value [17] was 0% and the “%Inh” value [18] was 0%. For the same molecule, the “%Inh” value [19] was 7% and the “%Inh” value [20] was 68%.
